GPR151 ag: activators of human GPR151; Q8TDV0; PathHunter beta-arrestin GPR151 cells, luminescence; activation, % at 11.2 µM; 1% of 650,000 active; in the data active means activation above about 4.9%
Target sequence (Q8TDV0 whole entry, looked up): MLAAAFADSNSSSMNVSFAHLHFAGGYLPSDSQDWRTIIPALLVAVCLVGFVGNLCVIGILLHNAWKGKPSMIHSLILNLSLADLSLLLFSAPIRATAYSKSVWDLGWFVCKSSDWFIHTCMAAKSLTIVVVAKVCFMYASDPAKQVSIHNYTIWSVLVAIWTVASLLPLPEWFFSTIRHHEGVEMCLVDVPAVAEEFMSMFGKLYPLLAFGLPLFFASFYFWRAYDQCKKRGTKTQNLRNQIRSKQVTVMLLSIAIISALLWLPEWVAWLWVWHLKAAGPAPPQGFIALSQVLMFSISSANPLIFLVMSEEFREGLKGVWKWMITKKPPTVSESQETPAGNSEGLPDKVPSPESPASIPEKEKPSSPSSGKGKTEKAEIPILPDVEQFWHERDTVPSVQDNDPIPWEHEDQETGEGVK
MITF primary: human MITF inhibition, primary screen; O75030; AlphaScreen MITF homodimerization, bead proximity signal; inhibition, % at 2.6 µM; 0.91% of 650,000 active; AID 1259374; in the data active means inhibition above about 50%
FBW7 act: human FBW7 E3 ligase activation, primary screen; Q969H0; AlphaScreen FBW7–phospho-cyclin E peptide binding, activator screen; 0.13% of 650,000 active; normalized activity (activation), % at 26.1 µM; AID 1259310; in the data active means normalized activity above about 1.9%;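 further: purified mutant Fbw7 with reduced substrate affinity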
TEAD-YAP inh: TEAD-YAP interaction inhibition; AID 1259422; 1.4% of 640,000 active; inhibition, % at 9.12 µM; HEK-TIYL cells, TEAD-Gal4/YAP UAS-luciferase luminescence; in the data active means inhibition above about 32%
GPR151 conf act: confirmation of human GPR151 activators; AID 1508609; shares compounds with GPR151 ag; GPR151 PathHunter beta-arrestin cells, luminescence, 90 min; % of EA-reagent control over plate median; activation, % at 11.2 µM; 6,700 tested, under 10 active;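 active means mean percent activation across replicates above the confirmation screen cutoff of 4.91%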
GPR119 counter: GPR119 activation, counter-screen for GPR151 activators; shares compounds with GPR151 ag; GPR119 PathHunter beta-arrestin cells, luminescence, 90 min; 0 = compound-well median, 100 = enzyme-acceptor control; 0.3% of 6,700 active; AID 1508611; activation, % at 11.2 µM;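 active means mean percent activation in the counterscreen above 29.09%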;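 further: counterscreen on off-target GPR119 to flag nonselective hits from the GPR151 activator screen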
Numbers stand for hits; 0 = inactive; - = no result shown. An excerpt weighted towards active compounds, which were near 3.5% of everything screened.

SMILES | GPR151 ag | MITF primary | FBW7 act | TEAD-YAP inh | GPR151 conf act | GPR119 counter
COC(=O)C1=C(C(=O)OC)SC(=CC(=S)c2ccccc2)S1 | 0 | 0 | 0 | 0 | - | -
c1ccc(CNc2nc(Nc3ccc4ncccc4c3)nc3c2ncn3-c2ccccc2)cc1 | 0 | 0 | 0 | 0 | - | -
O=C(O)C1C2C=CC(O2)C1C(=O)NCc1ccc(Cl)c(Cl)c1 (stereo not drawn) | 0 | 0 | 0 | 0 | - | -
C[C@H]1C(=O)N2CCN(CCc3ccccc3)C[C@@H]2C(=O)N1C | 0 | 0 | 0 | 0 | - | -
CC(NC(=O)CSc1nnc(NC2CCCCC2)s1)c1ccccc1 (stereo not drawn) | 0 | 0 | 0 | 0 | - | -
CCOC(=O)C1=C(O)/C(=C/c2ccc(N(C)C)cc2)N=C1C | 12.2 | 0 | 0 | 0 | 0 | 0
O=C(NCc1cccc(C(F)(F)F)c1)c1ccnc(Nc2ccc(-n3ccnc3)cc2)c1 | 0 | 0 | 0 | 0 | - | -
CCCNc1nc(-c2ccc(C(N)=O)cc2)nc2c1ncn2Cc1ccc(C(F)(F)F)cc1 | 0 | 0 | 0 | 0 | - | -
COc1ccc(OC)c(NC(=O)c2ccc(C)c(Br)c2)c1 | 7.9 | 0 | 0 | 0 | 0 | 0
COc1cc2nc(Nc3ccc(N4CCOCC4)cc3)nc(Nc3ccccc3)c2cc1OC | 0 | 0 | 0 | 0 | - | -
COCCCNC(=O)C1CCC(Cn2c(=O)c3sccc3n(Cc3cccc(C)c3)c2=O)CC1 (stereo not drawn) | 5.3 | 0 | 0 | 0 | 0 | 0
C/C(=N\NC(=O)c1cccc([N+](=O)[O-])c1)c1cccs1 | 0 | 0 | 0 | 0 | - | -
COc1ccc(C2CC(=O)C=C(Nc3ccc(Cl)cc3)C2)cc1 (stereo not drawn) | 0 | 0 | 0 | 0 | - | -
CCC(=O)N1c2ccccc2NC2=C(C(=O)CCC2)C1c1cccc(Br)c1 (stereo not drawn) | 0 | 0 | 0 | 0 | - | -
COc1cc(C=NCCc2ccc(S(N)(=O)=O)cc2)ccc1O | 0 | 0 | 0 | 0 | - | -
O=C(CSc1cn(CCNC(=O)c2ccccc2)c2ccccc12)NCC1CCCO1 (stereo not drawn) | 0 | 0 | 0 | 0 | - | -
CCCCn1c(SCC(=O)N(CC)c2cccc(C)c2)nc2ccsc2c1=O | 0 | 0 | 0 | 0 | - | -
CCc1nc2ccccc2c2nn(CC(=O)N3CCOCC3)c(=O)n12 | 6.6 | 0 | 0 | 0 | 0 | 0
COc1ccc(/C=C(\C#N)C(=O)NCc2cccnc2)cc1OC | 6.0 | 0 | 0 | 0 | 0 | 0
CCCc1ccc(-c2ccc(C(=O)Nc3ccc(C)cc3)cc2)nc1 | 7.1 | 0 | 0 | 0 | 0 | 0
COC(=O)CCS(=O)(=O)c1ccc(Oc2ccc(S(=O)(=O)CCC(=O)OC)cc2)cc1 | 5.7 | 0 | 0 | 0 | 0 | 0
O=C(Nc1ccc2c(c1)CN(Cc1cnc(-c3ccccc3)s1)CC2)C1CCCO1 (stereo not drawn) | 5.2 | 0 | 0 | 0 | 0 | 0
N#CC1=C(N)OC(c2ccccc2)=C(n2cnc([N+](=O)[O-])c2)C1c1cccnc1 (stereo not drawn) | 8.2 | 0 | 0 | 0 | 0 | 0
Cc1cnn(C)c1C(=O)Nc1c2c(nn1-c1nc3ccccc3s1)CCC2 | 19.8 | 0 | 0 | 0 | 0 | 0
COc1ccc2[nH]cc(CCNC(=O)c3ccc(Br)cc3)c2c1 | 9.4 | 0 | 0 | 0 | 0 | 0
SMILES | GPR151 ag | MITF primary | FBW7 act | TEAD-YAP inh | GPR151 conf act | GPR119 counter
Cc1ccc(O)c(N/C=C/C(=O)c2ccc(F)cc2)c1 | 0 | 0 | 0 | 0 | - | -
Cc1nnc(CN(C)Cc2cn[nH]c2-c2ccc(C)c(C)c2)o1 | 6.7 | 0 | 0 | 0 | 0 | 0
Cc1cc(C)c(C)c(OCC(O)CN2CCCC2)c1 (stereo not drawn) | 0 | 0 | 0 | 0 | - | -
COC(=O)c1c(NC(=S)N2CCN(S(C)(=O)=O)CC2)sc2c1CCCCCC2 | 6.7 | 0 | 0 | 0 | 0 | 0
C=CCOc1c(Cl)cc(CNn2nnnc2N)cc1OC | 0 | 0 | 0 | 0 | - | -
CC(C)c1ccc(C(O)Cc2nc3ccccc3n2C)cc1 (stereo not drawn) | 0 | 0 | 0 | 0 | - | -
O=C(CCN1C(=O)c2ccccc2S1(=O)=O)Nc1ccc(C(=O)O)cc1 | 7.6 | 0 | 0 | 0 | 0 | 0
CCC1CCCCN1C(=O)COc1ccc(C#N)cc1OC (stereo not drawn) | 0 | 0 | 0 | 0 | - | -
CCOc1ccc(-c2cc(=O)c3cc(NC(=O)c4ccccc4Br)ccc3o2)cc1 | 5.1 | 0 | 0 | 0 | 0 | 0
O=C(N/C(=C/c1cccs1)C(=O)N1CC2CC(C1)c1cccc(=O)n1C2)c1cc(Cl)ccc1Cl (stereo not drawn) | 0 | 0 | 0 | 0 | - | -
CCN1C(=O)Cc2cc(NC(=O)c3ccc(C(C)(C)C)cc3)ccc21 | 5.2 | 0 | 0 | 0 | 0 | 0
Cc1nc(NCCCn2ccnc2)c2ccccc2n1 | 0 | 0 | 0 | 0 | - | -
